CYP2C19 inh: inhibitors of human CYP2C19 | CYP2C19 Supersomes, luciferin-H EGE luminescence, 30 min | 96,000 tested, 21% active | inhibition, % at 5 µM | AID 778;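 active = CYP2C19 inhibition above a set limit at 5 µM in the primary screen, cut at about 50% in these data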;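 note: plate controls were negative control wells for no effect and 2.5 mM tranylcypromine positive control for full effect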
Target sequence (P33261 whole entry, looked up): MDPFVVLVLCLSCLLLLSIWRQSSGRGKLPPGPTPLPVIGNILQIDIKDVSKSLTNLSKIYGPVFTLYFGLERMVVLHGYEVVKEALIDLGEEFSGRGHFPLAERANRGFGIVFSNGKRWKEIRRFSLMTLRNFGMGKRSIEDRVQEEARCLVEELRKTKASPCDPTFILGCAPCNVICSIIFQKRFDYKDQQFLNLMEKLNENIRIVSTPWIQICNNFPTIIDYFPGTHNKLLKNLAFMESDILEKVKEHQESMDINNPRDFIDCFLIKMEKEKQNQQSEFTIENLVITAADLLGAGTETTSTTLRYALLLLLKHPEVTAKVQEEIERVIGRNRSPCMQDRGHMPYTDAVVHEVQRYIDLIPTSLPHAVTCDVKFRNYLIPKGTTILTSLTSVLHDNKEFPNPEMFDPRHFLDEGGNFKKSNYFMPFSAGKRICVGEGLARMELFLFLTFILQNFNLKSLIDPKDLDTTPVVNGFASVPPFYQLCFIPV
Cav32 inh: human Cav3.2 channel inhibition, primary screen; Cav3.2-expressing cells, Fluo-4 calcium fluorescence FDSS; stronger effect = lower value; AID 449739; B-score at 10 µM; 100,000 tested, 4% active; O95180;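 active = single-dose well whose peak fluorescence ratio is a statistical outlier from its plate by either plate-standardised score or position-corrected B-score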
CYP2C9 inh: blocks human cytochrome P450 2C9 | CYP2C9 Supersomes, luciferin-H conversion, luminescence | inhibition, % at 5 µM | AID 777 | 96,000 tested, 20% active;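 active = blocking of liver enzyme CYP2C9 beyond about 50% at 5 µM, limit read from the data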
CYP2C9 act: activators of human CYP2C9; P11712; recombinant CYP2C9, luciferin-H conversion, luminescence; stronger effect = higher value; factor 1 = untreated enzyme, 0 = blocked; activation factor at 5 µM; 96,000 tested, 1.4% active; AID 1024;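 active = activation factor of 2 or more for CYP2C9 at a 5 µM dose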;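 note: 0 = sulfaphenazole-blocked wells and 1 = vehicle-only wells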
CYP2C19 activ: activators of human cytochrome P450 2C19. recombinant CYP2C19, luciferin-H EGE luminescence; stronger effect = higher value; 0 = fully inhibited enzyme, 1 = untreated enzyme. activation factor at 5 µM. 96,000 tested, under 10 active. AID 1025;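 active = activation factor of at least 2 at 5 µM in the primary screen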;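 note: 0 = wells with 2.5 mM tranylcypromine and 1 = vehicle-only wells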
Numbers without * were called inactive; nt = not tested or not shown. Most compounds without a hit are left out; they make up all but 27% or so of the library.

SMILES	CYP2C19 inh	Cav32 inh	CYP2C9 inh	CYP2C9 act	CYP2C19 activ
Cc1ccc(S(=O)(=O)N=Nc2c(O)[nH]c3ccccc23)cc1C	1.1	-0.252	16.6	0.8	1
CC(C)Cn1c(N)c(C(=O)COC(=O)C2=COCCO2)c(=O)n(C)c1=O	nt	0.0961	nt	nt	nt
Cc1cc(C)c(OC2(c3ccccc3)OC(=O)c3ccccc32)c(C)c1 (stereo not drawn)	53.8*	-3.73	54.8*	0.5	0.5
COC(=O)c1ccccc1NC(=O)Nc1ccc2c(c1)OCO2	30.3	0.491	18.0	0.8	0.7
CCn1c(SCC(=O)NCCc2ccc(Cl)cc2)nnc1-c1cccs1	77.6*	-1.05	80.6*	0.2	0.2
Cn1c(N)c(C(=O)COC(=O)C2(c3cccc(F)c3)CCCC2)c(=O)n(C)c1=O	18.7	-0.983	35.6	0.6	0.8
COc1cc(C(=O)O/N=C(\N)c2ccncc2)cc(OC)c1OC	72.4*	1.1	88.6*	0.1	0.3
CC(C)(C)C(=O)N=C1SC2CS(=O)(=O)CC2N1c1ccc2c(c1)OCO2 (stereo not drawn)	56.7*	0.148	63.2*	0.4	0.4
Cc1sc(NC(=O)Cn2nc(C(F)(F)F)cc2C)c(C(=O)OC(C)C)c1C	18.2	nt	61.9*	0.4	0.8
O=C(c1ccc(CS(=O)(=O)c2ccc(Br)cc2)o1)N1CCCCCC1	80.3*	-0.387	-29.1	1.3	0.2
CCCOc1c(OC)cccc1C1CC(=O)Nc2cc3c(cc21)OCCO3 (stereo not drawn)	44.0	nt	68.1*	0.3	0.6
O=C1c2ccccc2S(=O)(=O)N1Cc1nnc(-c2ccccc2Br)o1	nt	0.177	nt	nt	nt
O=C(COc1ccc(Br)cc1CO)Nc1ccc(F)cc1	98.8*	-1.52	87.8*	0.1	0
COc1ccc(NC(=O)CSc2nc3c(c(=O)[nH]2)CCC3)cc1OC	14.0	0.403	27.6	0.7	0.9
COc1ccc(-c2nc3cnccn3c2Nc2ccc3c(c2)OCO3)cc1	87.6*	-1.03	87.4*	0.1	0.1
CCOc1ccc(-c2nnc3sc(COc4ccccc4)nn23)cc1	16.6	0.583	-10.0	1.1	0.8
Cc1cc(NS(=O)(=O)c2ccc(Nc3nc(-c4sc(NC(=O)c5ccccc5)nc4C)cs3)cc2)no1	-17.5	0.291	75.0*	0.3	1.2
COCCn1nnnc1C(c1cc2cc(C)ccc2[nH]c1=O)N1CCN(C2CCCCC2)CC1 (stereo not drawn)	6.8	-0.643	-6.5	1.1	0.9
CC(C)Cc1nc2oc3c(N4CCN(C)CC4)ncnc3c2c2c1CCCC2	3.5	-0.296	6.5	0.9	1
CSCCc1nc(SCC(=O)Nc2nnc(C)s2)[nH]c1C	-4.2	-0.0379	0.9	1	1
Cc1nn(-c2ccccc2)c(C)c1C1C(C#N)=C(N)Oc2n[nH]c(C)c21 (stereo not drawn)	nt	0.328	nt	nt	nt
CCC(C)Oc1ccccc1C1CC(=O)NC2=C1C(=O)CCC2 (stereo not drawn)	1.5	0.689	-3.6	1	1
O=C(COC(=O)C1(c2ccc(F)cc2)CCCC1)NC1CC1	55.0*	1.06	16.7	0.8	0.4
O=C(Cn1[nH]c(=O)c2ccccc2c1=O)Nc1ccc(-c2nnc3n2CCCCC3)cc1	2.0	0.317	18.6	0.8	1
CC1=C(C#N)C(Nc2ccc(C)cn2)(C(F)(F)F)C(=O)N1 (stereo not drawn)	89.1*	0.494	41.7	0.6	0.1
SMILES	CYP2C19 inh	Cav32 inh	CYP2C9 inh	CYP2C9 act	CYP2C19 activ
CCOC(=O)c1c(C)oc(NC(=O)COc2ccc(Cl)cc2C)c1C#N	13.2	-3.29	56.3*	0.4	0.9
COc1ccccc1-n1c(SCC(=O)Nc2ccccc2F)nc2[nH]ncc2c1=O	43.5	0.0304	21.6	0.8	0.6
O=C(NCCc1ccc(Cl)cc1)C1CCN(C(=O)c2sccc2-n2cccc2)CC1	44.1	-3.32	52.2*	0.5	0.6
COc1cc(OC)c(NC(=S)Nc2cccc(C(C)=O)c2)cc1Cl	54.3*	-0.236	34.2	0.7	0.5
O=C1C2ON(c3ccccc3)C(c3cccnc3)C2C(=O)N1c1ccccc1 (stereo not drawn)	-1.4	nt	-2.4	1	1
Cc1cccc(S(=O)(=O)C(C#N)c2nc3ccccc3nc2N2CC(C)OC(C)C2)c1 (stereo not drawn)	10.9	-2.54	43.1	0.6	0.9
COc1ccc(Cc2nc(-c3ccccc3)no2)cc1	26.7	-2.45	16.9	0.8	0.7
Cc1ccc(S(=O)(=O)N2CCN(S(C)(=O)=O)C2c2ccccc2)cc1 (stereo not drawn)	63.6*	0.871	45.8	0.5	0.4
C=CCN1C(=O)C(C)(C)Nc2ccccc21	-5.0	0.422	-22.2	1.2	1.1

Screening data as filed in PubChem BioAssay.
